# Data as given in PubChem BioAssay (NCATS).
# A number with no mark means an inactive call. Results filed as inconclusive are left out. Entries that show only a call come without a potency. Activity calls are given as the source filed them. Unless noted, the call rests on the fitted dose curve; in most records, active means well fitted curve in the direction sought with a large enough effect; inconclusive means small, poorly fitted or top-dose-only effect, or another doubt; inactive means no such curve, though single readings can be large; an effect the other way counts as inactive or inconclusive. Residues, ends and D or L forms follow the SMILES beside them. *: point of attachment. Cbz = O=C(OCc1ccccc1)*
# Tests used:
# [1] = test system: OV90; assay: Primary qHTS to identify gynecologic anti-cancer compounds using libraries of approved drugs and bioactive compounds (AID 1345084); conditions: Gynecologic cancer cell panel viability, ATPlite luminescence, 48 h; series mostly up to 57.5 µM; further: nearly all actives have a fitted effect of over 55% in size; further: potency means the concentration at half of the fitted maximal effect
# How it was run: (§1)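 Cytotoxicity screen measuring ATP content by luciferase luminescence. Each compound is applied at five concentrations for 48 h at 37 C with 5% CO2.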
# [2] = test system: PA-1; assay: as above; conditions: Gynecologic cancer cell panel viability, ATPlite luminescence, 48 h; series mostly up to 57.5 µM
# How it was run: as §1
# [3] = test system: SKOV3; assay: as above; conditions: Gynecologic cancer cell panel viability, ATPlite luminescence, 48 h; series mostly up to 57.5 µM
# How it was run: as §1
# [4] = test system: Tov-21-G; assay: as above; conditions: Gynecologic cancer cell panel viability, ATPlite luminescence, 48 h; series mostly up to 57.5 µM
# How it was run: as §1
# [5] = test system: Tov112D; assay: as above; conditions: Gynecologic cancer cell panel viability, ATPlite luminescence, 48 h; series mostly up to 57.5 µM
# How it was run: as §1
# [6] = qHTS assay to identify inhibitors of the type 1 interferon - major histocompatibility complex class I in skeletal muscle: Counter screen cell viability and HiBit confirmation (AID 1347412); conditions: iHSKM muscle cells + IFN-b, HiBiT or CellTiter-Glo, 24 h; Potency: HiBiT; Viability, at 45.9 µM (top of the series); further: nearly all actives have a fitted effect of over 60% in size; further: potency means the concentration at half of the fitted maximal effect
# How it was run: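 Duplicate plates, pinned identically: one read for HiBiT-tagged endogenous HLA-B luminescence, the other for ATP-content viability via CellTiter Glo. Cells were genome-engineered human myoblasts given 4 ng/ml IFN-b; compounds 12-pt, 1:3 from 46 uM final; 24 hr exposure.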
# [7] = Drug repurposing screens with cells derived from glioblastoma tumor samples (AID 1345199); conditions: GBM patient neurospheres viability, ATP luminescence, 48 h; Potency: tumour line A; series mostly up to 46.1 µM; further: nearly all actives have a fitted effect of over 40% in size; further: potency means the concentration at half of the fitted maximal effect
# How it was run: (§2)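 Primary testing used CD133+ neurospheres from four GBM patients, seven concentrations, 48 h exposure and ATP-based viability; confirmation added three slower-growing patient lines.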
# [8] = test system: astro; assay: as above; conditions: viability, ATP luminescence, 48 h; series mostly up to 45.9 µM
# How it was run: as §2
# [9] = molecular target: Nuclear receptor subfamily 1 group I member 2 (Rattus norvegicus) (UniProt Q9R1A7); assay: qHTS assay for small molecule activators of the rat pregnane X receptor (rPXR) signaling pathway (AID 651751; call rule not given here); conditions: rPXR reporter cells, luciferase (One-Glo), 24 h
# [10] = qHTS assay for small molecule activators of the human pregnane X receptor (PXR) signaling pathway (AID 720659; call rule not given here)
# Chain of Nuclear receptor subfamily 1 group I member 2 (Rattus norvegicus) (Q9R1A7 whole entry, looked up): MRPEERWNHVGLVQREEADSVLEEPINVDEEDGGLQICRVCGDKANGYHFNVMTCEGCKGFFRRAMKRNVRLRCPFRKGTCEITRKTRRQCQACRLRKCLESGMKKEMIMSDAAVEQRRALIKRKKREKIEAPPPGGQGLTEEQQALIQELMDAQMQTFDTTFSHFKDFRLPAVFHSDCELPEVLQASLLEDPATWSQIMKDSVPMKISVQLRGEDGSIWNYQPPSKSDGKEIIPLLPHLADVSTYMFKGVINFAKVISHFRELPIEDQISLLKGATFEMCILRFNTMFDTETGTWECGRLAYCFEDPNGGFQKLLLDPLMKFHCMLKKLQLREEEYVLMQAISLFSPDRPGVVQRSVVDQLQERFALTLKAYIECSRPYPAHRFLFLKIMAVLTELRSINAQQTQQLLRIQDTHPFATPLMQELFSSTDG
structure (smiles),measurement,setting,value
CC1=C(C(=O)Nc2cc3cn[nH]c3cc2F)C(c2ccc(Cl)cc2F)N=C(c2ccnc(Cl)c2)N1 (stereo not given),Potency,[1],inactive
same,Potency,[2],inactive
same,Potency,[3],inactive
same,Potency,[4],inactive
same,Potency,[5],inactive
c1cncc(CN2CCC(n3ncc4c(N5CCOCC5)nc(-c5ccc6[nH]ccc6c5)nc43)CC2)c1,Potency,[1],22.4 µM (active)
same,Potency,[2],17.8 µM (active)
same,Potency,[3],10 µM (active)
same,Potency,[4],12.6 µM (active)
same,Potency,[5],28.2 µM (active)
CCCCOc1ccc(C(=O)Nc2ccc(F)cc2F)cc1,Potency,[1],inactive
same,Potency,[2],inactive
same,Potency,[4],inactive
same,Potency,[5],inactive
Cc1cncc2cccc(S(=O)(=O)N3CCCN(C(=O)CN)C[C@@H]3C)c12,Potency,[1],inactive
same,Potency,[2],inactive
same,Potency,[4],inactive
same,Potency,[5],inactive
Cc1cnc(Nc2ccc(CN3CCOCC3)cc2)nc1Nc1cccc(S(=O)(=O)NC(C)(C)C)c1,Potency,[1],22.4 µM (active)
same,Potency,[2],1.58 µM (active)
same,Potency,[3],7.08 µM (active)
same,Potency,[4],2.24 µM (active)
same,Potency,[5],5.01 µM (active)
same,Potency,[6],8.83 µM (active)
O=C(Nc1ccc(Oc2ccnc3[nH]ccc23)c(F)c1)c1cccn(-c2ccc(F)cc2)c1=O,Potency,[1],inactive
same,Potency,[2],inactive
same,Potency,[3],inactive
same,Potency,[4],inactive
same,Potency,[5],inactive
CCN(CC)Cc1ccc2cc(COC(=O)Nc3ccc(C(=O)NO)cc3)ccc2c1,Potency,[1],1 µM (active)
same,Potency,[2],1.78 µM (active)
same,Potency,[4],7.94 µM (active)
same,Potency,[5],7.08 µM (active)
N[C@H]1CN(c2c(F)cc3c(=O)c(C(=O)O)cn(C4C[C@@H]4F)c3c2Cl)CC12CC2 (stereo not given in full),Potency,[1],inactive
same,Potency,[2],inactive
same,Potency,[3],inactive
same,Potency,[4],inactive
same,Potency,[5],inactive
same,Potency,[7],inactive
same,Potency,[8],inactive
Cc1coc2c1C(=O)C(=O)c1c-2ccc2c(C)cccc12,Potency,[1],inactive
same,Potency,[4],inactive
N#Cc1c(C2CCNCC2)cc(-c2c(O)cccc2OCC2CC2)nc1N,Potency,[1],inactive
same,Potency,[4],14.1 µM (active)
same,Potency,[5],inactive
same,Potency,[6],inactive
CCC[C@H]1C[C@H](C(=O)N[C@@H]([C@@H]2O[C@@H](SC)[C@@H](O)[C@@H](O)[C@@H]2O)[C@H](C)Cl)N(C)C1,Potency,[1],inactive
same,Potency,[2],inactive
same,Potency,[5],inactive
C=CC(=O)Nc1ccc2ncnc(Nc3ccc(OCc4cccc(F)c4)c(Cl)c3)c2c1,Potency,[1],inactive
same,Potency,[2],inactive
same,Potency,[3],inactive
same,Potency,[4],10 µM (active)
O=C(O)C(=O)Nc1cccc(C2=NN=N[N]2)c1,Potency,[7],inactive
same,Potency,[8],inactive
Cc1cnc(Nc2ccc(N3CCN(C)CC3)cc2)nc1Nc1cccc(S(=O)(=O)NC(C)(C)C)c1,Potency,[6],2.79 µM (active)
Cc1cc(O)c2c(c1)C(=O)c1cccc(O)c1C2=O,max response,[9],-1.64%
same,outcome,[10],inactive
FC(F)c1nc2ccccc2n1-c1nc(N2CCOCC2)nc(N2CCOCC2)n1,Potency,[2],2 µM (active)
same,Potency,[3],2.82 µM (active)
Nc1ccn(C[C@@H](CO)OCP(=O)(O)O)c(=O)n1,Potency,[7],inactive
same,Potency,[8],inactive
COc1cc(CCc2cc(NC(=O)c3ccc(N4C[C@@H](C)N[C@@H](C)C4)cc3)n[nH]2)cc(OC)c1,Potency,[2],20 µM (active)
same,Potency,[6],inactive
Cc1ccccc1C(=O)Nc1ccc(C(=O)N2CCCC(O)c3cc(Cl)ccc32)c(C)c1 (stereo not given),Potency,[2],inactive
same,Potency,[3],inactive
same,Potency,[4],inactive
same,Potency,[5],inactive
same,Potency,[8],inactive
CN(C)CCN1C(=O)c2cccc3cc(N)cc(c23)C1=O,Potency,[6],8.83 µM (active)
FC(F)(F)c1ccc(Nc2nc3ccc(Oc4ccnc(-c5ncc(C(F)(F)F)[nH]5)c4)cc3[nH]2)cc1,Potency,[5],inactive
CCOc1cc2c(c(F)c1OCC)C(=N)N(CC(=O)c1cc(N3CCOCC3)c(OC)c(C(C)(C)C)c1)C2,Potency,[4],inactive
same,Potency,[5],inactive
COC[C@H](NC(=O)c1cnc(C)s1)C(=O)N[C@@H](COC)C(=O)N[C@@H](Cc1ccccc1)C(=O)[C@@]1(C)CO1,Potency,[6],0.198 µM (active)
Cc1onc(-c2ccccc2)c1C(=O)N[C@@H]1C(=O)N2[C@@H](C(=O)O)C(C)(C)S[C@@H]12,Potency,[7],inactive
same,Potency,[8],inactive
CCCCCCCN(CC)CCCC(O)c1ccc(NS(C)(=O)=O)cc1 (stereo not given),Potency,[8],inactive
Cc1cnc(NC(=O)Nc2cc(Br)c(C)cc2OC[C@@H]2CNCCO2)cn1,Potency,[6],inactive
CC(C=CC1=C(C)CCCC1(C)C)=CC=CC(C)=CC(=O)Nc1ccc(O)cc1,outcome,[10],inactive
O=C1c2cccc(O)c2C(=O)c2c(O)cc(CO)cc21,max response,[9],-0.0257%
same,outcome,[10],inactive
CCCCCCCCCCCCCCCC(=O)OC[C@@H](NC(=O)C(Cl)Cl)[C@H](O)c1ccc([N+](=O)[O-])cc1,Potency,[7],inactive
same,Potency,[8],inactive
CCc1nc(-c2cccc(C)c2)c(-c2ccnc(NC(=O)c3ccccc3)c2)s1,Potency,[2],inactive
same,Potency,[4],inactive
same,Potency,[5],inactive
CC(C)C[C@@H](C=O)NC(=O)[C@H](CC(C)C)NC(=O)[C@H](CC(C)C)NC(=O)OCc1ccccc1 (Cbz-Leu-Leu-Leu-aldehyde),Potency,[6],6.25 µM (active)
c1cc(N[C@@H]2CCNC2)nc(-c2cnc3ccc(-c4cn[nH]c4)cn23)c1,Potency,[2],10 µM (active)
same,Potency,[5],14.1 µM (active)
same,Potency,[6],inactive
CCS(=O)(=O)Nc1ccc2[nH]c(O)c(C(=Nc3ccc(CN4CCCCC4)cc3)c3ccccc3)c2c1,Potency,[6],0.625 µM (active)
Oc1cc(-c2nc(-c3ccccc3)[nH]c2-c2ccncc2)ccc1Cl,Potency,[2],inactive
same,Potency,[3],inactive
same,Potency,[4],17.8 µM (active)
same,Potency,[5],inactive
Nc1ccc(C(=O)Nc2cccc(-c3nc(N4CCOCC4)c4oc5ncccc5c4n3)c2)cn1,Potency,[2],3.16 µM (active)
same,Potency,[3],15.8 µM (active)
CC(C)N1[N]C(=C2C=c3cc(O)ccc3=N2)c2c(N)ncnc21,Potency,[8],3.55 µM (active)
OC[C@@H](O)[C@@H](O)[C@H](O)[C@@H](O)CO,max response,[9],14.3%
same,outcome,[10],inactive
